The inhibition is the change of the read-out against control, counted positive when it falls.

A number with no mark means an inactive call. No rule for the calls is given here.

The results in this text go back to PubChem BioAssay AID489017 (The Scripps Research Institute Molecular Screening Center, 2010).

The assay deals with Imidazoline I2 Central. In words: receptor, enzyme and CYP inhibition profiling – biochemical, Ricerca HitProfilingScreen, CYP450, selectivity assay for S1P4 antagonist project, profiling panel (AID 489017). The conditions noted are these: Ricerca receptor/enzyme binding panel plus CYP450, at 10 µM, hits give high values.

As to `CCc1cccc(CC)c1NC(=O)c1ccc(-c2cc(Cl)ccc2Cl)o1`, the inhibition was 8%.
